Experiments:
Assay in all cases: DAPPL (digital affinity profiling via proximity ligation, sequencing); 10 mM Tris-HCl pH 7.5, 50 mM NaCl, 1 mM DTT, 4% glycerol, room temperature, 30 min; GST-TFs on glutathione beads, 16-mer random dsDNA library, 0.1% formaldehyde crosslink after washing; high values mean tight binding
FLI1 = target: T1, FLI1 (Homo sapiens, UniProt Q01543 1-452); conditions: protein: recombinant; tags: N-terminal GST; dsDNA, one strand shown
T1 sequence: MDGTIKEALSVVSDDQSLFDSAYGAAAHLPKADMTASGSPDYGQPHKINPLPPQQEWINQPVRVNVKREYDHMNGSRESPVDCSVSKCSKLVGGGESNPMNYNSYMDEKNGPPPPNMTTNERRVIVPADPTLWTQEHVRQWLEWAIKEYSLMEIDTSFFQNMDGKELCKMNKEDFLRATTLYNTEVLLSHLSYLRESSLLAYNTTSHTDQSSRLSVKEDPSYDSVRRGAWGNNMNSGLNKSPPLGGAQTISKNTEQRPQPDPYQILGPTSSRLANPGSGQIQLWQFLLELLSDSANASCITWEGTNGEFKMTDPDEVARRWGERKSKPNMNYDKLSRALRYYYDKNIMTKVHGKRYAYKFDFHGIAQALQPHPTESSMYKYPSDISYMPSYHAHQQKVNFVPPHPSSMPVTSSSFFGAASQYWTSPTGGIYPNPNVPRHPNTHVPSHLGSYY
Method in brief: (§1)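 GST fusions of human transcription factors were expressed in yeast and captured with glutathione beads. Once given DNA barcodes and pooled alongside a tag-only sample, they were incubated for 30 min at room temperature with 200 nmole of a random double-stranded 16-mer DNA library in Tris/NaCl/DTT/glycerol buffer, then washed, crosslinked (0.1% formaldehyde), proximity-ligated, PCR-amplified and sequenced on an Illumina NextSeq500. The binding signal of each hexamer is its read frequency for a factor divided by its frequency for the tag-only sample.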

ELK1 = target: T2, ELK1 (Homo sapiens, UniProt P19419 1-428); conditions: protein: recombinant; tags: N-terminal GST; dsDNA, one strand shown
T2 sequence: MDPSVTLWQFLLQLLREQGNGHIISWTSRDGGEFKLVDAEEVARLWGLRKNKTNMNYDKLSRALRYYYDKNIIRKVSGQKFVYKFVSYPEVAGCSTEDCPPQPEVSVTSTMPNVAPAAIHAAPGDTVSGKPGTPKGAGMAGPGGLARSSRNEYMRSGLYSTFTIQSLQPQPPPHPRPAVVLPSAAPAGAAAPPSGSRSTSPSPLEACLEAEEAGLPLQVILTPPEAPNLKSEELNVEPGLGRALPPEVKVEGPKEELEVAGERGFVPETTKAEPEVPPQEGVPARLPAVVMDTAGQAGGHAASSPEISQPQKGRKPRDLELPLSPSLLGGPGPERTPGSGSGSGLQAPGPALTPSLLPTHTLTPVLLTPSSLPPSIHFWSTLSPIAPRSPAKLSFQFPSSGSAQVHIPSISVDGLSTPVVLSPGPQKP
Method in brief: as §1

GABPA = target: T3, GABPA (Homo sapiens, UniProt Q06546 1-454); conditions: protein: recombinant; tags: N-terminal GST; dsDNA, one strand shown
T3 sequence: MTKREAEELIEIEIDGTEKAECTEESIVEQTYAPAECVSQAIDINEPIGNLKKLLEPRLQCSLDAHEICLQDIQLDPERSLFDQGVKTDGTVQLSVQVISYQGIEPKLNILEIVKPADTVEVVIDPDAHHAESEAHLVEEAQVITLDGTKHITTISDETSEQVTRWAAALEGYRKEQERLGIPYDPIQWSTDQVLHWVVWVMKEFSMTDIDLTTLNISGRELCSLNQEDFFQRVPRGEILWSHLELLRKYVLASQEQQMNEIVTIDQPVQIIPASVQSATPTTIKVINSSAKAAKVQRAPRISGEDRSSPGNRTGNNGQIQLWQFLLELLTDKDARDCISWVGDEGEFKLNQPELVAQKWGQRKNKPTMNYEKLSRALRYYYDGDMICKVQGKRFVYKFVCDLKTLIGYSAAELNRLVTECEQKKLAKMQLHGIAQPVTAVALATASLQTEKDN
Method in brief: as §1

ERG = target: T4, ERG (Homo sapiens, UniProt P11308 1-479); conditions: protein: recombinant; tags: N-terminal GST; dsDNA, one strand shown
T4 sequence: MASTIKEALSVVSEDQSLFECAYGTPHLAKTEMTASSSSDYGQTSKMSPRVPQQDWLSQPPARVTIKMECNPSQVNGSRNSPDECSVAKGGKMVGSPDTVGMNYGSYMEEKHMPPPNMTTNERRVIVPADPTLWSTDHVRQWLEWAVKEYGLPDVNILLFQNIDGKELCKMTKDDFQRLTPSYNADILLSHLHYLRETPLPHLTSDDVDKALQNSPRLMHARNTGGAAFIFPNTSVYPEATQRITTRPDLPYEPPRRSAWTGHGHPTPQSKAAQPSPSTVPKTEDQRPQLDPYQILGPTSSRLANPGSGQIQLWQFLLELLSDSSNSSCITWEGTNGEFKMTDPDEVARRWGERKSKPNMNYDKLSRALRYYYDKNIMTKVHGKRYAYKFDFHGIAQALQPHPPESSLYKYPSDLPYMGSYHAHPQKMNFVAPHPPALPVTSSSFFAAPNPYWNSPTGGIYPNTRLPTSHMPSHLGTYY
Method in brief: as §1

ELF1 = ELF1 (Homo sapiens, UniProt P32519 1-619); conditions: protein: recombinant; tags: N-terminal GST; dsDNA, one strand shown
Method in brief: as §1

EHF = target: T5, EHF (Homo sapiens, UniProt Q9NZC4 1-300); conditions: protein: recombinant; tags: N-terminal GST; dsDNA, one strand shown
T5 sequence: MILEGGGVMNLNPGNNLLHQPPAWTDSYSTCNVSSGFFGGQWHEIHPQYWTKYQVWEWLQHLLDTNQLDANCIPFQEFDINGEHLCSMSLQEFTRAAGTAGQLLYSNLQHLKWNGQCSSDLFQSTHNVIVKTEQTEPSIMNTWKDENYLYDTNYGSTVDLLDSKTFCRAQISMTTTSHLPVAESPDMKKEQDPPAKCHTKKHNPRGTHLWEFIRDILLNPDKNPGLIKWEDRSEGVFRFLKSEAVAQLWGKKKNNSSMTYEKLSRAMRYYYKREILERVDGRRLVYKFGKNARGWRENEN
Method in brief: as §1

SPI1 = SPI1 (Homo sapiens, UniProt P17947 1-270); conditions: protein: recombinant; tags: N-terminal GST; dsDNA, one strand shown
Method in brief: as §1

SPIB = SPIB (Homo sapiens, UniProt Q01892 1-262); conditions: protein: recombinant; tags: N-terminal GST; dsDNA, one strand shown
Method in brief: as §1

ELK3 = target: T6, ELK3 (Homo sapiens, UniProt P41970 1-407); conditions: protein: recombinant; tags: N-terminal GST; dsDNA, one strand shown
T6 sequence: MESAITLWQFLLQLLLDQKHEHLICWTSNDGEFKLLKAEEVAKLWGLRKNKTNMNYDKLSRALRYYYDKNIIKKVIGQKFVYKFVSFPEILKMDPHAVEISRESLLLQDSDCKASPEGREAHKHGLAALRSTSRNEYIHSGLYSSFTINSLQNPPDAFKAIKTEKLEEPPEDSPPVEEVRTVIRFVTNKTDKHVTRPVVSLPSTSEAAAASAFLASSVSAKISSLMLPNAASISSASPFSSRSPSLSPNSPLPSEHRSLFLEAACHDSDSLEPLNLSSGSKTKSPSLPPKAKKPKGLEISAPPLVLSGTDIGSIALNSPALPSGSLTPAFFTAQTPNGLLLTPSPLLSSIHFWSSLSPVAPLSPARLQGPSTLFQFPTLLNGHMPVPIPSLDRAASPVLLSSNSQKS
Method in brief: as §1

FEV = target: T7, FEV (Homo sapiens, UniProt Q99581 1-238); conditions: protein: recombinant; tags: N-terminal GST; dsDNA, one strand shown
T7 sequence: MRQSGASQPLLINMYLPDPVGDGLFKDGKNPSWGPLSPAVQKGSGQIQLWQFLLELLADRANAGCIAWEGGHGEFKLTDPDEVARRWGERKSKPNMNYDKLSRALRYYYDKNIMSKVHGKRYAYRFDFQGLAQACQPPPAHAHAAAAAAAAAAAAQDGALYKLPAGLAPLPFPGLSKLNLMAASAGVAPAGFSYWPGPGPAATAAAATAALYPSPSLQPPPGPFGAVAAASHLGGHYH
Method in brief: as §1

ETV5 = ETV5 (Homo sapiens, UniProt P41161 1-510); conditions: protein: recombinant; tags: N-terminal GST; dsDNA, one strand shown
Method in brief: as §1

HSF1 = HSF1 (Homo sapiens, UniProt Q00613 1-529); conditions: protein: recombinant; tags: N-terminal GST; chain copies: 3; dsDNA, one strand shown
Method in brief: as §1

SPIC = target: T8, SPIC (Homo sapiens, UniProt Q8N5J4 1-248); conditions: protein: recombinant; tags: N-terminal GST; dsDNA, one strand shown
T8 sequence: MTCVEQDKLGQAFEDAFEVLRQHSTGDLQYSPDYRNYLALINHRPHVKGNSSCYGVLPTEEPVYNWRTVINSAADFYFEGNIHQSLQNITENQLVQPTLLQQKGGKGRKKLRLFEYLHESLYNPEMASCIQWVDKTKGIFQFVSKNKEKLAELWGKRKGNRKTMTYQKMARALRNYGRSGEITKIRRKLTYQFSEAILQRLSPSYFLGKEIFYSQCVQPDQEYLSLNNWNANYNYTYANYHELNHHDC
Method in brief: as §1

ELF4 = ELF4 (Homo sapiens, UniProt Q99607 1-663); conditions: protein: recombinant; tags: N-terminal GST; dsDNA, one strand shown
Method in brief: as §1

ELK4 = target: T9, ELK4 (Homo sapiens, UniProt P28324-2 1-405); conditions: protein: recombinant; tags: N-terminal GST; dsDNA, one strand shown
T9 sequence: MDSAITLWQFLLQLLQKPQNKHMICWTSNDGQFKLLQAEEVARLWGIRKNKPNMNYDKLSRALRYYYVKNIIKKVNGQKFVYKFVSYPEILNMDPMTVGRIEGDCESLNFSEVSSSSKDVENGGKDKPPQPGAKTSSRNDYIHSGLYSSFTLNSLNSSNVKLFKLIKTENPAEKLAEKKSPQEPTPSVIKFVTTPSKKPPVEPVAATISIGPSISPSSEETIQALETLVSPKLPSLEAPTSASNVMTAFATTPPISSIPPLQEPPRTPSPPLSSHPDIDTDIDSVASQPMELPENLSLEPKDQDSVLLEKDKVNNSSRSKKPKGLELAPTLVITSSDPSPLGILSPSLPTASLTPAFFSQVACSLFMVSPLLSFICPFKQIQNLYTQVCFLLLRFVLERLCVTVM
Method in brief: as §1

ETV2 = target: T10, ETV2 (Homo sapiens, UniProt O00321 1-342); conditions: protein: recombinant; tags: N-terminal GST; dsDNA, one strand shown
T10 sequence: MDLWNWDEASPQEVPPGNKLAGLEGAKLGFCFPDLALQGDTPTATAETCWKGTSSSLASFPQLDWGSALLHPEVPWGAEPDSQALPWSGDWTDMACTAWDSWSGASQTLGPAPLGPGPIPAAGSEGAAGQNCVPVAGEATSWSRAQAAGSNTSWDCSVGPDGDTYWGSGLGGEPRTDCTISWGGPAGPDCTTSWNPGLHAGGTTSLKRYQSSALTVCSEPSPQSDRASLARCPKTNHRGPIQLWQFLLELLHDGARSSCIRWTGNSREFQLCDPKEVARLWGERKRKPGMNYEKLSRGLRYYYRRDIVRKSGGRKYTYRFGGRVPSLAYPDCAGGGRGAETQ
Method in brief: as §1

ELF3 = target: T11, ELF3 (Homo sapiens, UniProt P78545 1-371); conditions: protein: recombinant; tags: N-terminal GST; dsDNA, one strand shown
T11 sequence: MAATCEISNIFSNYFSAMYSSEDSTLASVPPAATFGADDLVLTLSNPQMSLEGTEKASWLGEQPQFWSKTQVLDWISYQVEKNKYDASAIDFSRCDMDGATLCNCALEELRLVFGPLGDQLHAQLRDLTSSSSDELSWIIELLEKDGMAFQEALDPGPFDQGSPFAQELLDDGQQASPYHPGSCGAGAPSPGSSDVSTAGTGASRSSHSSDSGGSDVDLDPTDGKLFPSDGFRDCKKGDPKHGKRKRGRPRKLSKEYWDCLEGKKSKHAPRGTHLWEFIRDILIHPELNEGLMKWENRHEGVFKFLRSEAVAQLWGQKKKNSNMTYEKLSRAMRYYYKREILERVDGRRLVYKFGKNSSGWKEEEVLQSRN
Method in brief: as §1

CRX = CRX (Homo sapiens, UniProt O43186 1-299); conditions: protein: recombinant; tags: N-terminal GST; dsDNA, one strand shown
Method in brief: as §1

ETV1 = ETV1 (Homo sapiens, UniProt P50549 1-477); conditions: protein: recombinant; tags: N-terminal GST; dsDNA, one strand shown
Method in brief: as §1

Sequence of ELF1 (P32519 whole entry): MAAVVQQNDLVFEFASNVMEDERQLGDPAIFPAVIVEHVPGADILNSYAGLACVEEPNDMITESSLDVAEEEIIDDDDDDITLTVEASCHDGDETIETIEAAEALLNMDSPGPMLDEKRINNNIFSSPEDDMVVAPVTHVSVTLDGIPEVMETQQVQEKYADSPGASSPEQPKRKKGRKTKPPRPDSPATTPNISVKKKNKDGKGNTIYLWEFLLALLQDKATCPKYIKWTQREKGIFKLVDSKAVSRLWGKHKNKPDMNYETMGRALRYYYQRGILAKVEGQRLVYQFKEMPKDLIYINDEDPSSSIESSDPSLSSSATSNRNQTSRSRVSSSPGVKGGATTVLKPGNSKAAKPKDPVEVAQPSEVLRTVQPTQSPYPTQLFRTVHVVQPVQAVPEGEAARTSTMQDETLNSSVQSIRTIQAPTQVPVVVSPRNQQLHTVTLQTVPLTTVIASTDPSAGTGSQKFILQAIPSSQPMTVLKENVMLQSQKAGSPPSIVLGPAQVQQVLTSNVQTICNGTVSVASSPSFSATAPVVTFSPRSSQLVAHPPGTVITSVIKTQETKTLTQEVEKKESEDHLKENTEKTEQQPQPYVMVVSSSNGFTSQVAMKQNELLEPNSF
Sequence of CRX (O43186 whole entry): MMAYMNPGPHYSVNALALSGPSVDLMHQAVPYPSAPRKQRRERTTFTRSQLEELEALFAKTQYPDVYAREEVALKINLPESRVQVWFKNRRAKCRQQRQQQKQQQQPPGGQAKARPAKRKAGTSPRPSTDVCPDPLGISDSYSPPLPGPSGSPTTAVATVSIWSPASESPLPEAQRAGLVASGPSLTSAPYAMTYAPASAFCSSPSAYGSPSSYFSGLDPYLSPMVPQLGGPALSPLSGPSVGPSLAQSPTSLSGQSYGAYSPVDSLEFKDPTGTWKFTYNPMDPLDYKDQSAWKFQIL
Sequence of ETV1 (P50549 whole entry): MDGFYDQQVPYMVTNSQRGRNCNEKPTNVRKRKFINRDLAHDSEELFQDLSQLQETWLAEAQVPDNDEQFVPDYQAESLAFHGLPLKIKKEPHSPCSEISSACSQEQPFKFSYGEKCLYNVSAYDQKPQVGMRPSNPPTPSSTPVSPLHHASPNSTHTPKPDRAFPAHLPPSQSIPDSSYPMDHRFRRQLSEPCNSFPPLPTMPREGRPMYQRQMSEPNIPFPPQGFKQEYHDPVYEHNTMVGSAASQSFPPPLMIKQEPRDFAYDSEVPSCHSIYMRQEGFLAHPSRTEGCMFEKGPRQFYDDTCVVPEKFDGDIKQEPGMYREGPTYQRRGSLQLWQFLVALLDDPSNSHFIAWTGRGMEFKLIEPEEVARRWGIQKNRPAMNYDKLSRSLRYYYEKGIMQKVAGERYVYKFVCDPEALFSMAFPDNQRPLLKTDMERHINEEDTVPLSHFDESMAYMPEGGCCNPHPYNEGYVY
Sequence of ELF4 (Q99607 whole entry): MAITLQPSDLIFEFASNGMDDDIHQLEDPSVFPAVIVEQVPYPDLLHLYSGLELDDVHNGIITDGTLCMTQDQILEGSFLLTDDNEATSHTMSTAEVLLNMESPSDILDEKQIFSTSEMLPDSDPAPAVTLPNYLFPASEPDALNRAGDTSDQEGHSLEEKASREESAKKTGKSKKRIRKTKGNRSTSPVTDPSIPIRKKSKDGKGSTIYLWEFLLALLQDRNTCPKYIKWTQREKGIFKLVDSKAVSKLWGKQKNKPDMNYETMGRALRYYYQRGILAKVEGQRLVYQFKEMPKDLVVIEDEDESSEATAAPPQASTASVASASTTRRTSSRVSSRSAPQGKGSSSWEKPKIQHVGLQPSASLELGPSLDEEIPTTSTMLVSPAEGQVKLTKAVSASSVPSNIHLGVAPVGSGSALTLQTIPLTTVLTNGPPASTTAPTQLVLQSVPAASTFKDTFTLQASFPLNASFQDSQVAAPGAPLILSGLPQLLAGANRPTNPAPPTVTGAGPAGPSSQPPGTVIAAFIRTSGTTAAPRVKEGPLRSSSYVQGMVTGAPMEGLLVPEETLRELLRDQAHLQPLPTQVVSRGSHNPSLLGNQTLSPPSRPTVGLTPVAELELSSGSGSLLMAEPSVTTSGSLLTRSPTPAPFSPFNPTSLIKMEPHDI
Sequence of ETV5 (P41161 whole entry): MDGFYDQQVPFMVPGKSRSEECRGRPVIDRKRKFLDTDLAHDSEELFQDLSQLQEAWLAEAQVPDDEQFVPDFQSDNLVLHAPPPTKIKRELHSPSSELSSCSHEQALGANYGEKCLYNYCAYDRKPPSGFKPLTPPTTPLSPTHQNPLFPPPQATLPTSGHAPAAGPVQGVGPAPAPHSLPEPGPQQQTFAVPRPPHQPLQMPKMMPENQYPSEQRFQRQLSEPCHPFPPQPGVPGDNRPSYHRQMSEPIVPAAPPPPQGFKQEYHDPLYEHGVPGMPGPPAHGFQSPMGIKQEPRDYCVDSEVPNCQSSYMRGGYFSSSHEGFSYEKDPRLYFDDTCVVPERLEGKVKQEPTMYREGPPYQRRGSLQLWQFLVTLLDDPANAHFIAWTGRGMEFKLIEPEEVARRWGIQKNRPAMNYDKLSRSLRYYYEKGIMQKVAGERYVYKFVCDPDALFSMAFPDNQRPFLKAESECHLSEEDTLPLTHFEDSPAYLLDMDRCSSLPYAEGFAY
Sequence of SPIB (Q01892 whole entry): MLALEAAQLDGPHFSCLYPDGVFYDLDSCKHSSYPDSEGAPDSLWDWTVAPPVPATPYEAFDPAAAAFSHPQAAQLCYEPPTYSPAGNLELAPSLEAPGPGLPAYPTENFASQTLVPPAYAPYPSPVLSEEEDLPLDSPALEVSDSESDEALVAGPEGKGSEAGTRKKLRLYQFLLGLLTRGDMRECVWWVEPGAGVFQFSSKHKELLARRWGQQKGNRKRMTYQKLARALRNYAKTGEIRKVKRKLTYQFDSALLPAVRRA
Sequence of HSF1 (Q00613 whole entry): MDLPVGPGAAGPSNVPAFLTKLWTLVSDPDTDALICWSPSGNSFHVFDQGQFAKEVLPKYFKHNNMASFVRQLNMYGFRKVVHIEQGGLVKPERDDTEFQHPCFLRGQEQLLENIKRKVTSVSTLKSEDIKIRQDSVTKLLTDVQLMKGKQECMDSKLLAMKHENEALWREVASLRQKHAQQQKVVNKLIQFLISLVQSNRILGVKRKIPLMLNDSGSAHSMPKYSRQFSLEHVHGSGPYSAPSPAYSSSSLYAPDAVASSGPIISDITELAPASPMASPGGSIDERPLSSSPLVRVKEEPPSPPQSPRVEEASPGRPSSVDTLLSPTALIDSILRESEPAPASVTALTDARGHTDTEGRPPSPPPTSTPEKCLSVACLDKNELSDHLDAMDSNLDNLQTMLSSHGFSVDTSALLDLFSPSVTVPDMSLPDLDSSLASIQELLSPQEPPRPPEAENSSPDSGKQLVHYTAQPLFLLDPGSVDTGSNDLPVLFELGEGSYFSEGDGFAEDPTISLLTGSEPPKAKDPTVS

Sequence: CCGCCT
- binding signal (FLI1): 1.68 fold enrichment (6-mer frequency, TF over GST control)
- binding signal (ELK1): 1.55 fold enrichment (6-mer frequency, TF over GST control)
- binding signal (GABPA): 1.55 fold enrichment (6-mer frequency, TF over GST control)
- binding signal (ERG): 1.55 fold enrichment (6-mer frequency, TF over GST control)
- binding signal (ELF1): 1.66 fold enrichment (6-mer frequency, TF over GST control)
- binding signal (EHF): 1.67 fold enrichment (6-mer frequency, TF over GST control)
- binding signal (SPI1): 1.5 fold enrichment (6-mer frequency, TF over GST control)
- binding signal (SPIB): 1.63 fold enrichment (6-mer frequency, TF over GST control)
- binding signal (ELK3): 1.82 fold enrichment (6-mer frequency, TF over GST control)
- binding signal (FEV): 1.43 fold enrichment (6-mer frequency, TF over GST control)
- binding signal (ETV5): 1.6 fold enrichment (6-mer frequency, TF over GST control)
- binding signal (HSF1): 1.08 fold enrichment (6-mer frequency, TF over GST control)
- binding signal (SPIC): 1.61 fold enrichment (6-mer frequency, TF over GST control)
- binding signal (ELF4): 1.52 fold enrichment (6-mer frequency, TF over GST control)
- binding signal (ELK4): 1.45 fold enrichment (6-mer frequency, TF over GST control)
- binding signal (ETV2): 1.46 fold enrichment (6-mer frequency, TF over GST control)
- binding signal (ELF3): 1.35 fold enrichment (6-mer frequency, TF over GST control)
- binding signal (CRX): 1.25 fold enrichment (6-mer frequency, TF over GST control)
- binding signal (ETV1): 1.47 fold enrichment (6-mer frequency, TF over GST control)
